Laboratory results: the supplement of paper PMC12632987

T1: USP38, Q8NB14
T1 chain: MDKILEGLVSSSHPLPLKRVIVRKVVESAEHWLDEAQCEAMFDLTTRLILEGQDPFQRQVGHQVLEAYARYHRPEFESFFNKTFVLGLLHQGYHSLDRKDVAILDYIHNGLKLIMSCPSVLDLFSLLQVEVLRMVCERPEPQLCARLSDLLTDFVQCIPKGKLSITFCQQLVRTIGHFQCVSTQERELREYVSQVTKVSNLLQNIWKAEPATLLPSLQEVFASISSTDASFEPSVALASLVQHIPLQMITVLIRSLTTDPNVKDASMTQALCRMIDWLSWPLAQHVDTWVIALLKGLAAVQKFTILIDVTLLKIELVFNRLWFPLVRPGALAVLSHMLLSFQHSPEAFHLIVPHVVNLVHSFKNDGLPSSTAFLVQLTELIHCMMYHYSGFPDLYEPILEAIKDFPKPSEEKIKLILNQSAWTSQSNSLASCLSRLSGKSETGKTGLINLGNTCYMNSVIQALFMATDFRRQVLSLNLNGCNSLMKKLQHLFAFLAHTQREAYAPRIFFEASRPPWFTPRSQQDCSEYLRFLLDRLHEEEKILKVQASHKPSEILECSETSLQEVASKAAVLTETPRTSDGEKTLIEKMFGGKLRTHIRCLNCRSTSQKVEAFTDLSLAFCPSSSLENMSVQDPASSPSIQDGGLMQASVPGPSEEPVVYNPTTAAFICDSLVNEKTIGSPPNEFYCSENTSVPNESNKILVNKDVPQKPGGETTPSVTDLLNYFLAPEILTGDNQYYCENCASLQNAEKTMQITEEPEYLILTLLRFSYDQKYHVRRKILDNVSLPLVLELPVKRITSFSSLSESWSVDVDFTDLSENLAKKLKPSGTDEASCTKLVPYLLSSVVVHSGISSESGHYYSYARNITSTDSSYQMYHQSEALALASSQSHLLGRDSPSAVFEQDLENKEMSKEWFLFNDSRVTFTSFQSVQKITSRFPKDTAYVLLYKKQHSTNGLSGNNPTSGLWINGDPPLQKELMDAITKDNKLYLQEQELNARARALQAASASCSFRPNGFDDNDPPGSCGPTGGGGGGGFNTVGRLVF

B1: usp_38_diff_out_24_27_495 (protein)
chain: EEEKKKLLEKLIEKFEKILELAKKAVGADLATRIKLSSEIDELLEEARKLAKELGIPEVEKLVTQVAIQASIVLSGSEEMEEAIKEIEKIIEELKKLLKE
B2: usp_38_diff_out_23_30_488 (protein)
chain: SPLEEAKKRLREAAEKARKEATEIKKKAEELKKKAENEYLKALANQVIDAANDFIEDLDIWLSRIDEYDEARLLRLTEYVEASLAHLKQLYEDLLKEFKK
B3: usp_38_diff_out_1_9_443 (protein)
chain: SVDDVIIEALEKALEDGLKELKELEKKAEKALKAGDKAQAEALLKRLIRNAEGLIAAAKDAIKLAKKAGLEERAKRLEEMLKEAEKLLEEAKKKLKELKA
B4: usp_38_diff_out_20_123_448 (protein)
chain: SEALRARAEELLRRAEQLLENAKQILKFVKAGVLSEETVESHIKMIESQIEYIRREIERLRAEDPSLAPLLEEVERVVREVEEVLEEIKKAVEERKKEKA
B5: usp_38_diff_out_1_162_44 (protein)
chain: AVEETLAQLEEALERAERLIEEAERALEEGDLERARELLDEAADTLGRAAQLLREARRLSRELSPEERARVRERLRELNERLDELIDRLTELEREVFLRE
B6: usp_38_diff_out_1_162_46 (protein)
chain: EVEKLLEEAEKLLEEAKELIEKAKEAFKEGKLEEAEKYLDEAADKLGQLAKLLREARRLRRELSPERQEEVRKRLRELEERANELIDEYTELETEVFLAK
B7: usp_38_diff_out_20_123_451 (protein)
chain: SEELRKEAEELLKRAKQLLENAKQILKFVKAGVLSEETIEAHIKMIESQIKYIEEKIKELREKDPSLKPLLEEVEKVVKEVKETLKEIKEAAEKRRKEKA
B8: usp_38_diff_out_20_123_450 (protein)
chain: SEELREEAEELLRRAEQLLENSEQILKFVKAGVLSEETIKSHIEMIESQIKYIEEKIERLRKEDPSLEPLLEEVEKIREEVKKTLEEIKKAAEERKKEEA
B9: usp_38_diff_out_20_123_446 (protein)
chain: MEEARERAERLLERARQLLENAKQILKFVKAGVLSKETIESNIKFIESQIEYLERERERLREEHPELEELLEEIDRVLEETREVLKEIKAAAAAREAAEA
B10: usp_38_diff_out_20_123_452 (protein)
chain: AAALRAEAEALLARAQQLLENAEQVLKFVKAGVLSEETVEEHIEMFEAHIEYLEAERARLAAEAPELAPLLAQIDEAIAKAKEVLEKIKEELEKRREEEE
B11: usp_38_diff_out_22_164_477 (protein)
chain: MEEKIKKEVKEKIEKIAEETKKKIDELFAEAKANPEKKEEYIKKARMLLIESNKEIKEYIEKTVKENNLSEETKEELNSHATVQNLKVLNYLDEKIEELK
B12: usp_38_diff_out_22_74_482 (protein)
chain: SAEAEAVAATKAEIEKLTAETLKKLDELYKEAKKYIEAGDYKNARRKLAEMDDLVTETVIYLNKVALAEGAVHDLALAKANEIRKKATEINEELEKLLKE
B13: usp_38_diff_out_1_162_48 (protein)
chain: EVEELLKKAKEKLKEAKELIKKAKEALKAGDLETAKKYLDKAWDLLGELAKLLREARRKMRELSPEERKKVRKELKKLEEEADKLIDELTKLETEVFLKE
B14: usp_38_diff_out_1_9_444 (protein)
chain: DVRREIAEALLEALERGLEELERLRARAEAALAAGDLARAEALLRRLVRNARGLEAAAEDLIEMAKEIGDEELARRAEEILERARRLREEAEARLAELAA
B15: usp_38_diff_out_22_164_478 (protein)
chain: SEEEILKKVKEELEKLAEETKKELDKLFEEAKANPEKKEEYIQEAQMLIIKTQKEMNDYIEETVKKYNLSEETKEELKSHRTVLNLKVLNYLDEKIEELK
B16: usp_38_diff_out_20_123_449 (protein)
chain: SEELRERAERLLRDAERLLENAKQILKFVEAGVLSEETVEAHIEMIEAHIEYIEREIERLRREDPSLAPLLERVERVLEEVKEVLEKIKEAAEKRKEEEK
B17: usp_38_diff_out_22_164_479 (protein)
chain: SEEEILEKLKEEIEKLAEETKKKLEELAKKAKENPEKKEEYLKQMRMLVIQTQQKMGDLIDEAAKKYNLSEETVEELRSHRTVQSLKVLNYLDELEKELE
B18: usp_38_diff_out_1_162_45 (protein)
chain: KVEEVLEEAERLLEEAEKLIEAAEKALAAGDLETARKYLDEAWDKLGELAKLLREARRLRRELSPERQEEVRKRLRELEERADELIDRLTELETEVFLRE
B19: usp_38_diff_out_22_74_485 (protein)
chain: SAEEEANAALRAEIDAKVADWNKYREEAERRIEEAIAAGRYREARRLLAELDDKTTDLIIWLNKQALANGAIHDYALAKAEEIRKKTTEVVERAEARLAA
B20: usp_38_diff_out_20_123_456 (protein)
chain: MEKAKEEAEKLLRRAKQLVENAEQVLKFVKAGVLSEEKAEEYIKSFEEHIKYIEKEVKKLKKEYPELKELLEEVEKEIKKAKKVLKELKEAVEKRKKEEE
B21: usp_38_diff_out_20_123_457 (protein)
chain: MEKLKAEAEALLKRAEALLENAKQILKFVKAGVLSEEQVEEHIEMIEEHIKYLEEELKKLKAAAPELKELLEKVEKAIKETKKVREEIKKELEKRRKEKE
B22: usp_38_diff_out_22_74_487 (protein)
chain: SAAEKAQEEAKKKLEELLKEFNEELEKYLKEAKKAIEAGNLKEARRILGEFTSKFAELSSKIAKAAWEAELPLDEIQKIMTDLTKKAAEAVKEMEEAIKA
B23: usp_38_diff_out_20_123_454 (protein)
chain: SEELRKEAEELLRRAEQLLENAEQILKFVKAGVLSLEKVEEHIKFIEEHIKYLEEKLKELKKKDKSLKELLEKIEELIKKTKEVLKEIKEAVEKRKKEAA
B24: usp_38_diff_out_24_27_497 (protein)
chain: EEEKKEKLEKLIKKFEEILKLAKEAVGADLATRIRLSREIDELLEEARKLAEELGIEEVKKIVTEVAVKASIVLSGSEEMEEAIEEIEKLIEEAKKLLEE
B25: usp_38_diff_out_20_123_458 (protein)
chain: SSEALERAERLLRQAEQLLENAEQILKFVKAGALSEETVEEHIKFIETHIKYLEEELERLEEEHPELEELLERIREILERTRKVLEEIKKALEKRRKEKE
B26: usp_38_diff_out_22_164_481 (protein)
chain: KEEEIKEKLKKEIEEKIKETKKELDKLFAKAKADPEKKEEYIKEARMLLIKTQKELLELIEKTVKENNLSEETKEELRSFLTVQMLKLLNYLDEKEEELK
B27: usp_38_diff_out_22_74_483 (protein)
chain: SAEEAETEALKKEIDEKVKKTKEELDRLRAEAKAAIAAGRYREARRLLAEMDDLVTDTVIWLNKVALAHGAVHDYALAKANEIREYATKINAELEALLEA
B28: usp_38_diff_out_22_74_486 (protein)
chain: SAEAEEVAKIKAEIDKLVAELNAYLEKAKEEAEKAIAAGRLREARRIRAEMDDKVTDAIITLNKIALANGAIHDYALAKAQEIRDKSTKVFEEIDARLAA
B29: usp_38_diff_out_22_74_484 (protein)
chain: SAEEEETEKLRKEIEERKAETLARLEELRAAARAALAAGDERAARRLLAELDDLVTDTVIWLNKVALAHGAIHDYALETALEIRERATAIVAELEAALAA
B30: usp_38_diff_out_20_123_455 (protein)
chain: SEELRERAERLLKRSKQLVENAKQILKFVKAGVLSEETVEEHIKFLEDLIKYFEEELERLKKEDPSLKELLEEVEAAIKEAKEVLKEIKEAAEKRKKEEE
B31: usp_38_diff_out_20_123_447 (protein)
chain: SEELRARAERLLRQAEQLLENAEQILKFVKAGVLSKETQKAHIEFIESQIETIRREIERLRAEDPSLAELLARIEEVLRKVEETLEEIKKAVEKREKEEA
B32: usp_38_diff_out_21_100_459 (protein)
chain: MEEIKKEIKEELEKAEKALKEAIKLLKEGAKKEEILKKLDEALSHLVRAQYLAAKISFELAHKISEIIDIVQEAKKLLDTDKEKALELLEKALKELKELK

Molecular target: T1, USP38, Q8NB14
Assay: median log2 fold change of GCK-ALFA target abundance (FLAG IP / Myc IP barcode read proportion) (log2 ratio); each designed protein is fused to an ALFA-tag nanobody in HEK293 cells to bring the named protein to FLAG-tagged glucokinase (GCK); Myc marks an untargeted standard; higher = target protein stabilised (more abundant)
Conditions: target protein: 3xFLAG-MCP-GCK-ALFA reporter; HEK293 landing pad (RPLP)
Outline: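 Sequencing of reverse-transcribed, amplified circular RNA barcodes from anti-FLAG and anti-Myc immunoprecipitates provided the readout for an ALFA-nanobody-fused binder library recombined into HEK293 landing-pad cells. Those cells were induced with 2 μg mL^−1 doxycycline, transfected with a plasmid expressing a FLAG-tagged target and a Myc-tagged standard, and lysed after 48 h. Target abundance is the per-binder median log2 ratio of FLAG to Myc barcode read proportions. Only barcodes at a proportion of ≥10^−7 in both replicates and binders with ≥3 barcodes per replicate were kept, with a 10^−6 pseudocount added before the two replicates were pooled.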
In the case of B1, the “median log2 fold change” value is reported as 0.368. For B2, the “median log2 fold change” value was 0.13. With B3 the “median log2 fold change” value was 0.0775. With B4 the “median log2 fold change” value was 0.273. B5 was tested, and the “median log2 fold change” value was 0.133. B6 was tested, and the “median log2 fold change” value was -1.08. For B7, the “median log2 fold change” value was 0.227. B8 was tested, and the “median log2 fold change” value was 0.529. B9 was tested, and the “median log2 fold change” value was 0.247. In the case of B10, the “median log2 fold change” value is reported as 0.438. With B11 the “median log2 fold change” value was 0.309. B12 was tested, and the “median log2 fold change” value was 0.312. For B13, the “median log2 fold change” value was -0.368. For B14, the “median log2 fold change” value was -0.00975. For B15, the “median log2 fold change” value was 0.187. B16 was tested, and the “median log2 fold change” value was 0.117. B17 was tested, and the “median log2 fold change” value was 0.177. For B18, the “median log2 fold change” value was -0.331. For B19, the “median log2 fold change” value was -0.0773. B20 was tested, and the “median log2 fold change” value was 0.134. B21 was tested, and the “median log2 fold change” value was 0.24. For B22, the “median log2 fold change” value was -0.392. With B23 the “median log2 fold change” value was 0.308. In the case of B24, the “median log2 fold change” value is reported as 0.276. With B25 the “median log2 fold change” value was 0.0141. In the case of B26, the “median log2 fold change” value is reported as -0.692. With B27 the “median log2 fold change” value was 0.0676. In the case of B28, the “median log2 fold change” value is reported as -0.198. For B29, the “median log2 fold change” value was 0.0294. In the case of B30, the “median log2 fold change” value is reported as 0.12. In the case of B31, the “median log2 fold change” value is reported as 0.258. With B32 the “median log2 fold change” value was -0.0676.
